Results on five compounds are retold here after PubChem BioAssay.

Several values for one entry are separate records, joined by “and”; a condition that tells them apart may be missing. Equal entries are not always repeated. Activity calls are given as the source filed them.

Assay [1] concerns Plasmodium falciparum Sir2 (PF13_0152, Sir2A). As to the kind of experiment: Plasmodium falciparum Sir2A binding compounds – biochemical, small-molecule microarray, 635 nm fluorescence, primary screen (AID 1098).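 Note: score merges spot fluorescence intensity with its signal-to-noise ratio.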 The note with it: fluorescence 635 nm, higher = more signal.
The nature of assay [2]: probe aDKK1 binding to arrayed compounds – biochemical, biotinylated probe, 635/667 nm fluorescence, primary screen (AID 1099).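 Note: score merges 667nm spot fluorescence with signal to noise across triplicate slides.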 The following applies: small-molecule microarray, higher = more signal.
Assay [3] in a line: probe aCHRDL2 binding to arrayed compounds – biochemical, biotinylated probe, 635/667 nm fluorescence, primary screen (AID 1100). The following applies: small-molecule microarray, higher = more signal.
Assay [4] is described as follows: change in splice reporter luminescence, either direction, cell-based, HEK293, spliceosome inhibition project, primary screen (AID 1101).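 Note: HEK293 cells carrying a splicing-competent luciferase reporter gene; test concentration not given here.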 The note with it: HEK293 splicing luciferase reporter, 24 h, higher = more signal, called active from +8 up or from −8 down.
The target in assay [5] is Fibroblast growth factor 10 (Homo sapiens) (UniProt O15520). Put plainly: compounds binding fibroblast growth factor 10 – biochemical, small-molecule microarray, 635 nm fluorescence, primary screen (AID 1102). The note with it: FGF10 binding, fluorescence 635 nm, higher = more signal.
Sequence of Fibroblast growth factor 10 (Homo sapiens) (O15520 whole entry, looked up): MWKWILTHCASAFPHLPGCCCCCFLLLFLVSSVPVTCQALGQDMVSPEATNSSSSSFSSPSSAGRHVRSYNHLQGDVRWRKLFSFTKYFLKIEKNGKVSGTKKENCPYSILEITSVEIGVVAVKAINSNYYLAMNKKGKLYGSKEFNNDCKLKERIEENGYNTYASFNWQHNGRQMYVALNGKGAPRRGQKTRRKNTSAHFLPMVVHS
The subject of assay [6] is glycogen synthase kinase-3 (GSK3A per assay name; protocol says GSK3B). Put plainly: compounds binding glycogen synthase kinase-3 – biochemical, small-molecule microarray, 635 nm fluorescence, GSK3A, primary screen (AID 1103). Note: the record names both GSK3A and GSK3B. The following applies: fluorescence 635 nm, higher = more signal.
Assay [7] has as its target Epidermal growth factor receptor (Homo sapiens) (UniProt P00533). Put plainly: compounds binding epidermal growth factor receptor – biochemical, small-molecule microarray, 635 nm fluorescence, primary screen (AID 1104).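 Note: score merges 667 nm emission intensity with spot signal to noise over triplicate slides.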 The note with it: EGFR binding, higher = more signal.
Assay [8] has as its target Follistatin-related protein 3 (Homo sapiens) (UniProt O95633). Put plainly: compounds binding follistatin-related protein 3 – biochemical, small-molecule microarray, 635 nm fluorescence, primary screen (AID 1105).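 Note: score merges emission near 667 nm and signal to noise per printed spot across three slides.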 The note with it: FSTL3 binding, higher = more signal.
For assay [9], the target named is Dickkopf-related protein 1 (Homo sapiens) (UniProt O94907). As to the kind of experiment: small molecules binding DKK1 protein – biochemical, small-molecule microarray, 635 nm fluorescence scan, primary screen (AID 1106).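 Note: score merges emission near 667 nm with signal to noise over three replicate slides.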 The note with it: higher = more signal.
Sequence of Dickkopf-related protein 1 (Homo sapiens) (O94907 whole entry, looked up): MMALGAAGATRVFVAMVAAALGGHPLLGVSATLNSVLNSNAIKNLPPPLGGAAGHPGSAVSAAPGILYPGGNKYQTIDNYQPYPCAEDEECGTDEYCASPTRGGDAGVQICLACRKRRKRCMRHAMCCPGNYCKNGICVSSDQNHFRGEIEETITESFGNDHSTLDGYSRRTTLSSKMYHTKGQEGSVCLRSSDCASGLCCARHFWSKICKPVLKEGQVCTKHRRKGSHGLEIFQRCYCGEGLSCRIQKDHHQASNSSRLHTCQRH
The subject of assay [10] is Inhibin beta A chain (activin A). Put plainly: small molecules binding activin A – biochemical, small-molecule microarray, 635 nm fluorescence scan, primary screen (AID 1107).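 Note: mouse activin A protein probed at 4.33 µg/mL on printed slides; score merges bound-protein fluorescence near 667 nm with spot signal-to-noise.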 The note with it: INHBA, higher = more signal.
Assay [11] has as its system Human papillomavirus type 1a protein E7 (residues 44-93). As to the kind of experiment: small molecules binding HPV E7 44-93 – biochemical, small-molecule microarray, residues 44-93, 635 nm fluorescence, primary screen (AID 1108).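 Note: E7 fragment applied at 1 µg/mL in TBST for 1 h at 4 C; score combines spot fluorescence with its signal to noise ratio.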 The following applies: fluorescence 635 nm, higher = more signal.
Assay [12] in a line: hepatitis C replication reporter changes, two-sided – Huh7 cells, luciferase reporter, HCV replication inhibitor project, primary screen (AID 1109).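 Note: huh7 hepatoma cells harbouring a luciferase neomycin HCV replicon reporter; luciferase luminescence as measure of HCV replicon replication; test concentration not given here.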 The note with it: Huh7 HCV replicon luciferase reporter, 48 h; higher = more signal. A general note: In a reporter assay the amount or activity of a reporter protein is the signal.
The target in assay [13] is Left-right determination factor 2 (Homo sapiens) (UniProt O00292). Put plainly: small molecules binding LEFTY2 protein – biochemical, small-molecule microarray, 635 nm fluorescence scan, primary screen (AID 1110). The following applies: higher = more signal.
Sequence of Left-right determination factor 2 (Homo sapiens) (O00292 whole entry, looked up): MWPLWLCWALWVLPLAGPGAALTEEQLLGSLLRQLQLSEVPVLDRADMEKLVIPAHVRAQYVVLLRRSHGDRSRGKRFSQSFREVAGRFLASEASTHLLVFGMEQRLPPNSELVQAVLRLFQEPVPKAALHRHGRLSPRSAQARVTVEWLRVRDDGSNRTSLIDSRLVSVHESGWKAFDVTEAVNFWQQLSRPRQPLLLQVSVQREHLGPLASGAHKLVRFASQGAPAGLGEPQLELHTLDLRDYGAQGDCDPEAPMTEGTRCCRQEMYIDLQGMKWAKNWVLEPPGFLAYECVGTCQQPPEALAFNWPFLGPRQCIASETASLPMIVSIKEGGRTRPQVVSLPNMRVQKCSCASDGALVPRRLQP
Assay [14] concerns the target Calmodulin-1 (Homo sapiens) (UniProt P0DP23). Put plainly: small molecules binding calmodulin-1 with EGTA – biochemical, small-molecule microarray, Cy5-labelled CALM1, profiling panel (AID 1111).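 Note: labelled calmodulin applied in Tris saline Tween buffer holding calcium plus EGTA and DTT.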 The following applies: Cy5-CALM1 binding fluorescence, higher = more signal.
For assay [15] the target is unchanged. Put plainly: small molecules binding Ca-loaded calmodulin-1 – biochemical, small-molecule microarray, Cy5-labelled CALM1, plus calcium, artefact control for SMM control-protein annotation, profiling panel (AID 1112).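 Note: score merges spot fluorescence with signal to noise from triplicate slides.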 The note with it: Cy5-CALM1 binding fluorescence, higher = more signal.
A short description of assay [16]: probe aWnt5a binding to arrayed compounds – biochemical, biotinylated probe, 635/667 nm fluorescence, primary screen (AID 1113).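 Note: score merges 667 nm fluorescence intensity with signal-to-noise per printed feature.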 The following applies: small-molecule microarray, higher = more signal.
Assay [17] in a line: probe aShh binding to arrayed compounds – biochemical, biotinylated probe, 635/667 nm fluorescence, primary screen (AID 1114).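 Note: probe is biotin-labelled aShh protein from a stem cell growth factor screen; measures binding of labelled protein to compounds printed on the slide; score merges feature fluorescence at 667 nm with signal-to-noise.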 The note with it: small-molecule microarray, higher = more signal.
The nature of assay [18]: probe aNog binding to arrayed compounds – biochemical, biotinylated probe, 635/667 nm fluorescence, primary screen (AID 1115).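 Note: probe is biotinylated aNog protein used at 0.15 µg/mL for 1 h at 4 C; z-score combines 667 nm fluorescence of each spot with its signal to noise.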 The following applies: small-molecule microarray, higher = more signal.
Assay [19] concerns the target Torsin-1A-interacting protein 1 (Homo sapiens) (UniProt Q5JTV8). As to the kind of experiment: compound microarray binding of lysate hLAP1 – cell lysate, small-molecule microarray, COS7 lysate, 635/667 nm fluorescence, primary screen (AID 1116). The note with it: 635 nm fluorescence, higher = more signal.
The target in assay [20] is Alpha-bungarotoxin (Bungarus multicinctus) (UniProt P60615). Put plainly: compounds binding labelled alpha-BTX control protein – biochemical, small-molecule microarray, Alexa647 label, 635/667 nm fluorescence, artefact control for SMM control protein annotation, profiling panel (AID 1117). The note with it: alpha-BTX-A647 binding fluorescence, higher = more signal.
Sequence of Alpha-bungarotoxin (Bungarus multicinctus) (P60615 whole entry, looked up): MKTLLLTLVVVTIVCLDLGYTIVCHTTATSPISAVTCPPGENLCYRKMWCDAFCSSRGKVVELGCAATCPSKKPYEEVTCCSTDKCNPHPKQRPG

Sequence of Epidermal growth factor receptor (Homo sapiens) (P00533 whole entry, looked up): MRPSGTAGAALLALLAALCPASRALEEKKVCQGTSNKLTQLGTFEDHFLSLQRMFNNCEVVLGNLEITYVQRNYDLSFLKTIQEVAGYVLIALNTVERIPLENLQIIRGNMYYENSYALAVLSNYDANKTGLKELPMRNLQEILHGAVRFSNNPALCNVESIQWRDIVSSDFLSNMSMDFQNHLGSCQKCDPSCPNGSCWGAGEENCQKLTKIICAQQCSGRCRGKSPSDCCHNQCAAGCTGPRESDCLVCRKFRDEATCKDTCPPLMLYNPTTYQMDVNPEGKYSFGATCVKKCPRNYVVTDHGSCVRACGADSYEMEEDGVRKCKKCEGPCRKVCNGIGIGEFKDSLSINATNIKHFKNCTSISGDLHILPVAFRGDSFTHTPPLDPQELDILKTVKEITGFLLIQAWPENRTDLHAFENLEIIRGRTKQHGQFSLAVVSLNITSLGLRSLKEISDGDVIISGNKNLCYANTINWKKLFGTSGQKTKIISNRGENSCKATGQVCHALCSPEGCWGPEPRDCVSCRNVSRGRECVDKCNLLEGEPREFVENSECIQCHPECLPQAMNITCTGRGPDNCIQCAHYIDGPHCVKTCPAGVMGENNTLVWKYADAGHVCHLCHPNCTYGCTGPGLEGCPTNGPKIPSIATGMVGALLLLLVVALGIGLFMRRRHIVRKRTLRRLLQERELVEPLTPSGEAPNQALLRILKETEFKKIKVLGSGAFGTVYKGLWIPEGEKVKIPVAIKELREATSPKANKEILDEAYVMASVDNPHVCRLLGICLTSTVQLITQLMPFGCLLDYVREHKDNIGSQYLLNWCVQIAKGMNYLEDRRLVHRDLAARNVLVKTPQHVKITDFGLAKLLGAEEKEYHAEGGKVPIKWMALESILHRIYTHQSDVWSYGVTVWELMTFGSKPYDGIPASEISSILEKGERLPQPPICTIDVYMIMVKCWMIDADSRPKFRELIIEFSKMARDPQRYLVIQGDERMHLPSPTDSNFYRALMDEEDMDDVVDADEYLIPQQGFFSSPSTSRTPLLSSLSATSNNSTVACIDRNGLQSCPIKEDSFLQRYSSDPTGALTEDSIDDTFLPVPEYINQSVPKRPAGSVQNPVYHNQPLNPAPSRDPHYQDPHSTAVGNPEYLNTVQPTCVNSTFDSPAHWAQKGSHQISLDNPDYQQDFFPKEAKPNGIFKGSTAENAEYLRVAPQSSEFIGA
Sequence of Torsin-1A-interacting protein 1 (Homo sapiens) (Q5JTV8 whole entry, looked up): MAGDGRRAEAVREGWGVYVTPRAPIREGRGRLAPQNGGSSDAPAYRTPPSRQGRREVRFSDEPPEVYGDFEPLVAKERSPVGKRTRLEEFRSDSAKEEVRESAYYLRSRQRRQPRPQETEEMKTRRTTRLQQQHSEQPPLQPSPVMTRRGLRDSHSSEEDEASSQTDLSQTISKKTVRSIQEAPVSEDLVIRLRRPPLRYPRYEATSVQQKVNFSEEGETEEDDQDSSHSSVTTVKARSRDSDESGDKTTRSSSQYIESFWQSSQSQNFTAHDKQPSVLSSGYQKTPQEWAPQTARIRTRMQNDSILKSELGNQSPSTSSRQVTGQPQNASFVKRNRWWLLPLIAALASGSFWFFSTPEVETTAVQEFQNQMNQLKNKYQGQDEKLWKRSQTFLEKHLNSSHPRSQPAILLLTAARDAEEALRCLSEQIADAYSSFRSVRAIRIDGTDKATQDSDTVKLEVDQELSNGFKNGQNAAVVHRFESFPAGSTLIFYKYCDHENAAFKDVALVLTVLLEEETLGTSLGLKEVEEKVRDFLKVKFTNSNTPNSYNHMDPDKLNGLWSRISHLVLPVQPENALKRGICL
Sequence of Follistatin-related protein 3 (Homo sapiens) (O95633 whole entry, looked up): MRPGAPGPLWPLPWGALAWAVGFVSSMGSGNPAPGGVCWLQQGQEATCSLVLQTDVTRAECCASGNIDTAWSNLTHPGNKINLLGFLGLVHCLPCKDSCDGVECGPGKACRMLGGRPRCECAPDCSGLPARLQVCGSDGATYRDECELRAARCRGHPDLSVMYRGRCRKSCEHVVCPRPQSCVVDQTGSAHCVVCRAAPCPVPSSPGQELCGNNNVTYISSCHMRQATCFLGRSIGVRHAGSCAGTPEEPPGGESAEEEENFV

As to `C[C@@H]1CC[C@H]2C(=O)O[C@H](CN=[N+]=[N-])CN2[C@H]1c1ccc(Br)cc1`, the composite z-score is -0.0157 and 0.121 in assay [1]; 0.117 and -0.31 in assay [2]; -0.444 and -0.466 in [3]; 0.152 and -0.213 in assay [5]; -0.267 and -0.529 in assay [6]; 0.0267 and 0.0063 in assay [7]. Further, the composite z-score in assay [8] was -0.237 and -0.547; in assay [9] it was 0.342 and -0.127; in [10], 0.746 and 0.78; in assay [11] it was -0.322 and -0.172; in assay [13], 0.0584 and 0.213; in assay [14], -0.425 and -0.201. Moreover, the composite z-score in assay [15] is -0.306 and -0.544; in assay [16] it was -0.124; in assay [17], -0.174 and -0.0769; in assay [18], 0.0078 and -0.196; in assay [19] it was -0.21 and 0.116; in assay [20], 0.089 and 0.397. Further, the z-score in assay [4] is 0.254 (inactive) and -0.0654 (inactive); in assay [12], -0.0944 and 0.335.

Turning to `CCN1C(=O)[C@H]2[C@H]3[C@H](O)[C@H](O)CC(=NOC[C@@H](O)COCc4ccco4)[C@@H]3CC[C@H]2C1=O`, the composite z-score is 0.449 and 1.11 in assay [1]; 0.439 and -0.572 in assay [2]; -1.3 and -1.1 in assay [3]; -0.397 and 0.588 in assay [5]; 0.823 and -0.198 in assay [6]; 1.28 and 0.0979 in [7]. The composite z-score in assay [8] is 1.21 and -0.333; in [9], 1.56 and 0.836; in [10] it was 0.666 and -0.0006; in [11], -1.08 and -1.63; in assay [13] it was 1.32 and 0.764; in [14], -1.05 and -0.872. For the same compound, the composite z-score in assay [15] is -1.72 and -1.74; in assay [16], -0.0721 and -0.232; in assay [17], -0.145 and -0.138; in assay [18], 0.0326 and -0.0236; in [19], 0.205 and -0.291; in [20] it was 0.0851 and -0.421. For the same compound, the z-score in assay [4] is 0.259 (inactive) and 0.403 (inactive); in assay [12], 0.0085 and 1.42.

As for `COC(=O)[C@H](C)NC(=O)CCC1CC(OC(=O)NCCc2ccc(F)cc2)CC2(CCCC(COC(=O)NCCCN3CCCC3=O)O2)O1` (stereo not given in full), the composite z-score is 1.07 in assay [1]; -0.0361 in [2]; 0.778 in assay [3]; 1.14 in [5]; 1.28 in assay [6]; 0.597 in assay [7]. In addition, the composite z-score in assay [8] is 1.36; in assay [9], 1.44; in [10] it was -0.0362; in assay [11], 1.39; in [13] it was 1.21; in assay [14], 0.95. For the same compound, the composite z-score in assay [15] is -0.387; in assay [16] it was -0.172; in assay [17], 0.0278; in assay [18], 0.33; in [19] it was 1.05; in assay [20] it was 1.14. Also, the z-score in [4] was -0.247 (inactive); in assay [12], -2.21.

Turning to `COC(=O)C1=C(C)N(Cc2ccccc2)[C@]23O[C@](C(=O)OC)(C(=O)N2[C@@H]1c1ccccc1)[C@H]1CCCC(=O)[C@H]13`, the composite z-score was 0.355 and 0.285 in assay [1]; 0.0172 and -0.338 in assay [2]; -0.298 and -0.45 in assay [3]; 0.526 and 0.72 in assay [5]; 0.201 and 0.287 in [6]; 0.218 and 0.506 in assay [7]. Further, the composite z-score is 0.336 and 0.515 in assay [8]; 0.421 and 0.508 in [9]; 0.518 and 0.15 in assay [10]; -0.525 and 0.155 in assay [11]; 0.877 and 0.588 in [13]; -0.127 and -0.222 in [14]. Further, the composite z-score in [15] was 0.0491 and -0.499; in assay [16], -0.0792 and -0.0462; in [17] it was -0.0146 and -0.0553; in assay [18] it was -0.275 and -0.367; in [19], 0.206 and 0.139; in assay [20] it was 0.787 and 0.0026. The z-score was -0.0479 (inactive) and -1.41 (inactive) in [4]; -3.35 and -1.15 in assay [12].

As to `CCOC(=O)C[C@H]1[C@H](OC(=O)c2ccccc2-c2ccccc2)[C@@H](NC(=O)c2ccccc2)c2cc(OCCCO)ccc2N1C(=O)c1ccc2ccccc2n1`, the composite z-score in assay [1] is -0.134 and 0.522; in [2], 0.298 and -0.106; in [3], 0.229 and 0.0414; in [5], 0.97 and 0.586; in [6], 0.612 and 0.576; in assay [7] it was 0.284 and 0.207. The composite z-score is 0.47 and 0.8 in [8]; 0.452 and 0.19 in assay [9]; 0.227 and 0.981 in assay [10]; 0.288 and 1.08 in [11]; 0.668 and 0.619 in [13]; -0.118 and 1.47 in assay [14]. Also, the composite z-score is -0.148 and 0.227 in assay [15]; 0.0324 and -0.108 in assay [16]; -0.2 and 0.0078 in assay [17]; -0.122 and 0.386 in [18]; 0.491 and 0.364 in assay [19]; 0.328 and 0.833 in assay [20]. In addition, the z-score in assay [4] is -0.0583 (inactive) and -0.0708 (inactive); in assay [12], -1.19 and -0.583.
